# In all, about 4,100 sequences were measured (“arbitrary fluorescence units”: median about 780, highest 2% from about 22,000 on). The entries come from a sample that favours the highest values as a whole.
# Target: T1, ETS1 (UniProt P14921)
# T1 sequence: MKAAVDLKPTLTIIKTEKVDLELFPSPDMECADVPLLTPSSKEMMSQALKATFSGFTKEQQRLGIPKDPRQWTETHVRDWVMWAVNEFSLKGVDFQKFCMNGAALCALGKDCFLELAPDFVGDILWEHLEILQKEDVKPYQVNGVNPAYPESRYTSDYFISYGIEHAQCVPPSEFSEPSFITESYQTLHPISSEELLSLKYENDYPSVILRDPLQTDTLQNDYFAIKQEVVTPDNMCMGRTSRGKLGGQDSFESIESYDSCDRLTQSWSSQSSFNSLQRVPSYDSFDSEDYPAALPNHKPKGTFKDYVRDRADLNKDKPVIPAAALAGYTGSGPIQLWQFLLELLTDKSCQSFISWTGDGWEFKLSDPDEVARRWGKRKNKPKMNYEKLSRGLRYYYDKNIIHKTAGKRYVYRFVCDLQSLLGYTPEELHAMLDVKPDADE
# Experiment: ETS1 binding intensity (PBM fluorescence), ETS1 alone (arbitrary fluorescence units); higher = stronger binding
# Conditions: ETS1 concentration 1 nM; RUNX1 concentration 0 nM
# Procedure: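 gcPBM on 36-bp genomic-derived probes (partner site mutated) containing one ETS1 site and no RUNX1 site. Recombinant human ETS1 (1 nM) was incubated alone or with RUNX1 (25 nM) and detected by anti-ETS1 antibody fluorescence. Values are medians over 4 replicate spots (not normalised). The probes sit in constant array flanks that are not printed.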
row,Sequence,ETS1 binding intensity
1,GCACGTGTTTCCTGGGGCTGCACCCCAGCACCACAC,2380
2,AGAAGTGCAGTGGAGGAGGGCCGGAACGGTGACTAT,393
3,GGACCGGAAGTTAAGGCGTTCGCGGCGTGTGATAAG,22900
4,TGCCGCCTGCAGCACCCTCCCCATTTCCTGGCTGTA,1190
5,TCCCGCTTCGGCCAACAGCCGGGCCACTTCCGGGGC,2910
6,CACTCCCCTCCCGAGGTCACACTTCCGGCGGCCACC,7960
7,AGCACCCCATTCTACACCTCCAGCTCATCCTGCGTC,389
8,GCGCAAAGCCGGAAGGAGGGGTTTGGGGCTGGGGAG,4130
9,CGAGAACGGCGCCACTGAGGAACCGGAAACAAGCCA,3230
10,CCCGGAGGACGTCCGGCCTCTGTGAGCCGCCACCTT,4500
11,GCGCGGACTCCGGGAAGCTGAGCGGCAAAGACCGTG,359
12,GCCTGCGCTCTTTCCGGTAGCCAGAGCCTCGTCTAA,8280
13,GCGGGGCGTGTCCACGCACTTCCGGTTTTCTCGAAA,28700
14,TTGCTCCCGGAAGCCCCGCCCGTCCGTGGCTCCTGA,1350
15,CACGGAGCCACTTCCGGCGGCTGTGAGCGCAAAACC,35500
16,TCAGGAGCCACGGACGGGCGGGGCTTCCGGGAGCAA,1170
17,CTGCTTGAGGGTGGAGGGGAGCTTCCGAAGGAGGCC,536
18,TGGCGGGAGAACTTCCCCCTGTGCGCTCGCGACGTG,775

row,Sequence,ETS1 binding intensity
1,AATGAGCCCCAGAACCCTTTTCCTTCCGGCCTGTGC,1520
2,GAACTTCCGGGACCACGTGACGTAGAACTACAACAA,32800
3,TGAGCCCTACTTCCGGTGGTGCTGTGCTCTGCCCCT,29700
4,TGGGGCTCTTCCTGCTTATGTGAGCACAGCACCTTG,4750
5,CCTGCTGTGACTTCGGCTGTTTTCCTGGCCTGTGAG,387
6,TGTTGACTCAGGAAGATGATGGCTGAGGGGGCTGCA,509
7,AACATCCTGTGTAAAGAGAATTGAATGTAGTTTTCT,25200
8,ACCTTCGCCGCTGTCCCCAGCCTCTTCCTGTCCCGG,1130
9,CTGACGCATTTCCGGCCTTTGGGGTTGATCGGTCAT,26200
10,TTTCTTCCTGTTTGCATCACCCCAAATCCACTATCA,16900
11,GCAGCTTCCGCGGCCCCCGCCCGGCCTGCAGCGCCA,2350
12,CCACCGTGCTGTAAACTGCACTTCCTCACTTAGCAC,870
13,GGGGCGATTACAGAACGGGTAACTCAGGATGATTCA,541
14,TACCGGCGTTAATATAGTAAGGGCGGAAGTTCTCCT,1190
15,GCCACACTTCCGGCGGGGCTGCGACTGCAGAGGGGC,38700
16,AAGGTCGAGGTCTCGGCTTCCCCGGAACTTTTTGCT,295
17,CTTGACTTAACTACAAGACAGGATGGGTTGATGAAG,426
